Test results from the supplement of paper PMC11732987, “Enantioselective OTUD7B fragment discovery through chemoproteomics screening and high-throughput optimisation” (Communications Chemistry, 2025).

Experiments:
Test in all cases: log2 ratio of Biotin-Ahx-Ub-VS probe labelling (fragment/DMSO); higher = less target engagement (more negative = stronger competition), active = hit call of the paper (q ≤ 0.05, log2 ratio ≤ -1)
Settings in all cases: compound concentration: 200 uM; treatment time: 3 h
USP19 = target: T1, USP19 (UniProt O94966)
T1 sequence (whole entry): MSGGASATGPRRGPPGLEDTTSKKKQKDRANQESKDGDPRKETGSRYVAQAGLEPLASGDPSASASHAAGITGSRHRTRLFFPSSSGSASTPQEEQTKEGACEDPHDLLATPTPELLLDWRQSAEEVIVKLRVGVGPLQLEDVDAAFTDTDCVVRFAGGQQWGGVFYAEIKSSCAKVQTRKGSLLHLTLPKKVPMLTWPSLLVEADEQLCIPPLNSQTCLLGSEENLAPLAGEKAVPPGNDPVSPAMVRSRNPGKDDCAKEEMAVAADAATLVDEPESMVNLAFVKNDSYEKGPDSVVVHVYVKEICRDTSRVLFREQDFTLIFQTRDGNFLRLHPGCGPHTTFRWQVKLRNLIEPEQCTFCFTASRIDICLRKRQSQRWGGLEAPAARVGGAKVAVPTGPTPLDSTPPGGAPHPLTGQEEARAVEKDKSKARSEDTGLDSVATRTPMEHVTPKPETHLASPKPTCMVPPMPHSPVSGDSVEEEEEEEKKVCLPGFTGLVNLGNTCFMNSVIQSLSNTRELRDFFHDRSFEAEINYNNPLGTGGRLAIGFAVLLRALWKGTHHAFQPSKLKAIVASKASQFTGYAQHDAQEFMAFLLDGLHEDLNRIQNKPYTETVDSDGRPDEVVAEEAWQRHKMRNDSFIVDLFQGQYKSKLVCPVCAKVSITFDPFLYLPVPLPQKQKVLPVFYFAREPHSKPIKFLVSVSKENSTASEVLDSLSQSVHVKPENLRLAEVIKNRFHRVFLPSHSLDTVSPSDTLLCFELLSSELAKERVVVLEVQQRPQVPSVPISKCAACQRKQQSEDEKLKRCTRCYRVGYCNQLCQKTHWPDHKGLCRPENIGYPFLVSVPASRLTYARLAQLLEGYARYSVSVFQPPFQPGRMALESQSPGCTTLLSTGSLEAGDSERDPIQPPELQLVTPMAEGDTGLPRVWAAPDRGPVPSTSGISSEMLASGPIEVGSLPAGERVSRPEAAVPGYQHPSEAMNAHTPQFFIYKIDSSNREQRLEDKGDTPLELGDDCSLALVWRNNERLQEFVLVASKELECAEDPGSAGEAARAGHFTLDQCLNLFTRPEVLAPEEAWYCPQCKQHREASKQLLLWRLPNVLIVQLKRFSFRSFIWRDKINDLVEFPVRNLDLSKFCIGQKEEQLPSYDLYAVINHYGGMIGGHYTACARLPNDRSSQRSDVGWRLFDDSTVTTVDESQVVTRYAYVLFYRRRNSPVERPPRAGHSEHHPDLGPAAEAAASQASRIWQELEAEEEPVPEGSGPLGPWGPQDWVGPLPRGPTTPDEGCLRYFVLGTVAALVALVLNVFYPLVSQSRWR
Summary of the method: (§1)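 HEK293T lysate, 495 µg per sample in Tris/CHAPS/IGEPAL buffer with protease inhibitors, was treated in triplicate with fragment at 200 µM or vehicle for 3 h and then with Biotin-Ahx-Ub-VS at 0.5 µM final for 1 h. Labelled DUBs were NeutrAvidin-enriched, digested with LysC and trypsin, and run by diaPASEF LC-MS/MS. Spectronaut label-free quantities were global-median-normalised, and values are average log2 fragment/vehicle ratios by unpaired t-test on proteins with ≥2 unique peptides.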

USP22 = target: T2, USP22 (UniProt Q9UPT9)
T2 sequence (whole entry): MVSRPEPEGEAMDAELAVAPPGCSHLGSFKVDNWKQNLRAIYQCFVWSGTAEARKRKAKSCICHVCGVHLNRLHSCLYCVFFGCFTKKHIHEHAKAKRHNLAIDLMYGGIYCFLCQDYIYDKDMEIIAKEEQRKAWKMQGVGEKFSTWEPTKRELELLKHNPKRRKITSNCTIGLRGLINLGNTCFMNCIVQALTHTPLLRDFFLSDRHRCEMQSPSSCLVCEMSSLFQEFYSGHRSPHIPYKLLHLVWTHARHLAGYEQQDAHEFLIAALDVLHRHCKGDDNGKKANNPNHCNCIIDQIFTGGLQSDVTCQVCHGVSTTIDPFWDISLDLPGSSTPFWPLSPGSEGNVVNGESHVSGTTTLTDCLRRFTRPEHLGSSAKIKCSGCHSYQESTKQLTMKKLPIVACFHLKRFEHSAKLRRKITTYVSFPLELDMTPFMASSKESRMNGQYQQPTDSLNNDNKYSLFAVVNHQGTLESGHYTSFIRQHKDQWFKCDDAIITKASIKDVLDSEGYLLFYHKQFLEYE
Summary of the method: as §1

USP24 = USP24 (UniProt Q9UPU5)
USP24, sequence (Q9UPU5 whole entry): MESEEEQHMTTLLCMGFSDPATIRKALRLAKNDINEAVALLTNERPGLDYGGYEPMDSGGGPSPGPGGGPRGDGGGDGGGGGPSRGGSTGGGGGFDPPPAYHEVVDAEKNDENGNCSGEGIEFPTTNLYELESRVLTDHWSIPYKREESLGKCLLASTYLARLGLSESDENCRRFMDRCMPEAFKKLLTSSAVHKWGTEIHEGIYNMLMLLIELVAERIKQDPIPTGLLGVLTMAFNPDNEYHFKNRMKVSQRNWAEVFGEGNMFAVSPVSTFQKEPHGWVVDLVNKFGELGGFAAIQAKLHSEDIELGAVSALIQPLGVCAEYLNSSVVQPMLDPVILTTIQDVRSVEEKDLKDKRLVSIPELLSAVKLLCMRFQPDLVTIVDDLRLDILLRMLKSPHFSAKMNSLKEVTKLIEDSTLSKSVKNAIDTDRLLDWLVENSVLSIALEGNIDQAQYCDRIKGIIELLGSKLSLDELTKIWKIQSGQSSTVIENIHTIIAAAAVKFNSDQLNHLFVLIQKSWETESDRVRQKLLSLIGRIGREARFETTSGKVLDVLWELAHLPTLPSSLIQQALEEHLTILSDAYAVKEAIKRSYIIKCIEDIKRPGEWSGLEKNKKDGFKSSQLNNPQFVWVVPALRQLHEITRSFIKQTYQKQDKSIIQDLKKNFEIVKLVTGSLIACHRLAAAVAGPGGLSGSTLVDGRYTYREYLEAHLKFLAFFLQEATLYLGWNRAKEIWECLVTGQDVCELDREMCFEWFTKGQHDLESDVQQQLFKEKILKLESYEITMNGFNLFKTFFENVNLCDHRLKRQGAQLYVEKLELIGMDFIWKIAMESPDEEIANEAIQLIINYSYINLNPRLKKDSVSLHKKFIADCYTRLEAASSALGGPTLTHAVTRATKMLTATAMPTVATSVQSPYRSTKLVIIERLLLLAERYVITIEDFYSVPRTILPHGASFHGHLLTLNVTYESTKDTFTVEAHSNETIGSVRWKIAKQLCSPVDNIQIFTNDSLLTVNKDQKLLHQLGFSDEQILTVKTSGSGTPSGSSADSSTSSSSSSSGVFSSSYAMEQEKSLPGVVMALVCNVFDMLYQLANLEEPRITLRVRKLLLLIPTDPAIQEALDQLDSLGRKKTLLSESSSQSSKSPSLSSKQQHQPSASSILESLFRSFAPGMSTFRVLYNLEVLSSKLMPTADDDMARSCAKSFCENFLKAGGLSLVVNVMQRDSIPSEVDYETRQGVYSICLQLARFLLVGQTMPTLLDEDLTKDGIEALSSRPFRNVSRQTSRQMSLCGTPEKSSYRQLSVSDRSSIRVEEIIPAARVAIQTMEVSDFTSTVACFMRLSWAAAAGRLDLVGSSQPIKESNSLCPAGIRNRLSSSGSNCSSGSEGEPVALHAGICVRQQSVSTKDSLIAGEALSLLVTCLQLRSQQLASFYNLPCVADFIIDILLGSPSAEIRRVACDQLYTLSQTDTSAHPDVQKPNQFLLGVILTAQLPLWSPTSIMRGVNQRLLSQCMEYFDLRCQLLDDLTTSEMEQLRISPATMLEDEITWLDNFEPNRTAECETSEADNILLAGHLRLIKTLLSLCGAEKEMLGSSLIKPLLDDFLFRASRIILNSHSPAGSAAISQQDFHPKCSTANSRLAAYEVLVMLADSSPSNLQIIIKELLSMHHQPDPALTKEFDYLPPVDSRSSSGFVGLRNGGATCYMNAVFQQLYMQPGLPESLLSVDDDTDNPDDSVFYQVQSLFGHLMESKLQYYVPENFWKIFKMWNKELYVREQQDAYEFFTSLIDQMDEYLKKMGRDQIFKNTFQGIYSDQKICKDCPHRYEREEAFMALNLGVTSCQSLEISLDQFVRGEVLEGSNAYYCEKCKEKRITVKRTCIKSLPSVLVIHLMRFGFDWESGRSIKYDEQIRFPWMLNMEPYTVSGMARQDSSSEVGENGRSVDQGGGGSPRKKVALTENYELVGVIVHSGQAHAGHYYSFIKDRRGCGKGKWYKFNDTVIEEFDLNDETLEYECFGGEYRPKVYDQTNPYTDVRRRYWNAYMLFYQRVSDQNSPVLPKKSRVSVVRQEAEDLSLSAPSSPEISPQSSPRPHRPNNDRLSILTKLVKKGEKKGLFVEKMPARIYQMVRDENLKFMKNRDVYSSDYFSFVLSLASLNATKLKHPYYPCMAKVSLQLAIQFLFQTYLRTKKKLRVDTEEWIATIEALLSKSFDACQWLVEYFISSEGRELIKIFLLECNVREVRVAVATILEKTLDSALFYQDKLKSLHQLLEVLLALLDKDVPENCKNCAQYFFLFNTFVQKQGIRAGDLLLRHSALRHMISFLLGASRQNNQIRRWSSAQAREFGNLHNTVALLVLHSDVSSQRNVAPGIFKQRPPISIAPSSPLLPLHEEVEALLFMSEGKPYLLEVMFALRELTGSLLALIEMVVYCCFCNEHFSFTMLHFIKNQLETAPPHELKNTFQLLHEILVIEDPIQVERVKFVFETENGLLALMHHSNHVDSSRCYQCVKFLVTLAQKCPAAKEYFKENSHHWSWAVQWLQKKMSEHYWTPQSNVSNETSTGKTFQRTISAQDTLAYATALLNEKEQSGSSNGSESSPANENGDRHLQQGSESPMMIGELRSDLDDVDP
Summary of the method: as §1

USP25 = target: T3, USP25 (UniProt Q9UHP3)
T3 sequence (whole entry): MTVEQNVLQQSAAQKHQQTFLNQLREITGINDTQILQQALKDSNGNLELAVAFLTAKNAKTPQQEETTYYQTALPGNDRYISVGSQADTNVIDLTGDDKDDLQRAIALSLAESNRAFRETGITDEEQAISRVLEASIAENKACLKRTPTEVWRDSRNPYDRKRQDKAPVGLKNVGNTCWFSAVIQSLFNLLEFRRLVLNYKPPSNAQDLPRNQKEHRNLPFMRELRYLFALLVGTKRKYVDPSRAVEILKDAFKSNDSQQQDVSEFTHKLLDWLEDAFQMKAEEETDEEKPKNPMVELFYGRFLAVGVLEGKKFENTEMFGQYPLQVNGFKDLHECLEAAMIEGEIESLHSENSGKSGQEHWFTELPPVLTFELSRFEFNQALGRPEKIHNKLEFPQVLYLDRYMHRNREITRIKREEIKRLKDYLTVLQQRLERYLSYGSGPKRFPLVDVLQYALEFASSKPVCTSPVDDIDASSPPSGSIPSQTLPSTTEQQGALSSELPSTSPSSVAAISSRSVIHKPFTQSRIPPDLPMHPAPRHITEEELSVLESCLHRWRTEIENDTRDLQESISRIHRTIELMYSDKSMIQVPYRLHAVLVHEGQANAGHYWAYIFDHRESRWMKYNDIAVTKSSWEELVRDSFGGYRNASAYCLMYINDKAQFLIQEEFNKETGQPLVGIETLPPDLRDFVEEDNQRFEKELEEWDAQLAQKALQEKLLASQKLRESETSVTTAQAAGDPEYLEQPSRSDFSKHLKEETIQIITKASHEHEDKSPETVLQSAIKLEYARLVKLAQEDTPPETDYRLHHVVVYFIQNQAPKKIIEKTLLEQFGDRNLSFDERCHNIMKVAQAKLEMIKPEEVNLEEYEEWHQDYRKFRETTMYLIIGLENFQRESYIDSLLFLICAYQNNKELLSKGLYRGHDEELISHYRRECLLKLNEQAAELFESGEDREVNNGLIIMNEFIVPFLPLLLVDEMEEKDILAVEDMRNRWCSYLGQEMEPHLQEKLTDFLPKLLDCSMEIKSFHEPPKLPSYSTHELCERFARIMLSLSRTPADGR
Summary of the method: as §1

USP28 = target: T4, USP28 (UniProt Q96RU2)
T4 sequence (whole entry): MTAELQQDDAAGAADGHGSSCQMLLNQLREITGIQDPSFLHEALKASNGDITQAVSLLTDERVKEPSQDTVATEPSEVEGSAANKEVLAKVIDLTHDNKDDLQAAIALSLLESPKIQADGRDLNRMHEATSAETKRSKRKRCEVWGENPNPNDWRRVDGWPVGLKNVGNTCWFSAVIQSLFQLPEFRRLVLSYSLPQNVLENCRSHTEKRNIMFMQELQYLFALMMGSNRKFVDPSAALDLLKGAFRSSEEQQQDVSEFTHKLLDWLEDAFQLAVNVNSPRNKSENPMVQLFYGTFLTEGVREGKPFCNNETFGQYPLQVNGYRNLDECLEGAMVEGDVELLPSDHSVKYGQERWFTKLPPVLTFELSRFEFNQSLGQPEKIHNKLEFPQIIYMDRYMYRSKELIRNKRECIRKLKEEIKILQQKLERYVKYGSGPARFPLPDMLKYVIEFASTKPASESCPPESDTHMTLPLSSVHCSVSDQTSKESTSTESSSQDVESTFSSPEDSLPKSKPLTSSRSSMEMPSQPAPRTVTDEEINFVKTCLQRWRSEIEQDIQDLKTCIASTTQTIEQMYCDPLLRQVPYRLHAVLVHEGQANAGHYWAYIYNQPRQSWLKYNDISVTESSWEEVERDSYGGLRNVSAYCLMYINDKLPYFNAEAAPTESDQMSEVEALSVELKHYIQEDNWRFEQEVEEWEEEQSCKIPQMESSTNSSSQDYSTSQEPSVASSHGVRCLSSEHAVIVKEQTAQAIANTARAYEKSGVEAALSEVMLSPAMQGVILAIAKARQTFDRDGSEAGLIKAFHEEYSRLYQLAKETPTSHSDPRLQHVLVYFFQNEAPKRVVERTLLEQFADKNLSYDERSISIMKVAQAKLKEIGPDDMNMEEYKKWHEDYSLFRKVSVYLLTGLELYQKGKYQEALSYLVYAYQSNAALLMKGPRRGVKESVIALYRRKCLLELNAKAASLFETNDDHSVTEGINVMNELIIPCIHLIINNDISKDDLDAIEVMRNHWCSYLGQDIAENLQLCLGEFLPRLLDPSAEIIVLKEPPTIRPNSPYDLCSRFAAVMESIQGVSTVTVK
Summary of the method: as §1

Measured: log2 ratio of Biotin-Ahx-Ub-VS probe labelling

Cl.O=C(CCl)NCCc1ncc(F)cc1F
inactive: USP19 -0.108 | USP22 -0.0071 | USP24 -0.335 | USP25 -0.361 | USP28 -0.502
